According to the supplement of paper PMC8728848:
This excerpt belongs to a sample that is enriched for the strongest signals.

What was measured:
Assay in all cases: glycan array binding signal (z-score within array); higher = stronger binding
Conditions in all cases: glycan notation: IUPAC condensed, linker removed
[1] = target: Gal(b1-4)GlcNAc(b1-3)Gal(b1-4)GlcNAc(b1-2)[Gal(b1-4)GlcNAc(b1-3)Gal(b1-4)GlcNAc(b1-6)]Man(a1-6)[Gal(b1-4)GlcNAc(b1-3)Gal(b1-4)GlcNAc(b1-2)Man(a1-3)]Man(b1-4)GlcNAc(b1-4)GlcNAc
Procedure, shortened: (§1)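 The Consortium for Functional Glycomics database supplied 3228 glycan arrays, of which those lacking an available protein sequence were dropped. The binding signal, a within-array Z-score, was averaged across arrays of the same protein sequence and across linkers. Negative scores can be read as non-binding.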

[2] = target: Gal(b1-4)GlcNAc(b1-3)Gal(b1-4)GlcNAc(b1-3)Gal(b1-4)GlcNAc(b1-2)Man(a1-3)[Gal(b1-4)GlcNAc(b1-3)Gal(b1-4)GlcNAc(b1-3)Gal(b1-4)GlcNAc(b1-2)Man(a1-6)]Man(b1-4)GlcNAc(b1-4)[Fuc(a1-6)]GlcNAc
Procedure, shortened: as §1

[3] = target: Gal(b1-4)GlcNAc(b1-3)Gal(b1-4)GlcNAc(b1-3)Gal(b1-4)GlcNAc(b1-3)Gal(b1-4)GlcNAc(b1-2)Man(a1-3)[Gal(b1-4)GlcNAc(b1-3)Gal(b1-4)GlcNAc(b1-3)Gal(b1-4)GlcNAc(b1-3)Gal(b1-4)GlcNAc(b1-2)Man(a1-6)]Man(b1-4)GlcNAc(b1-4)[Fuc(a1-6)]GlcNAc
Procedure, shortened: as §1

[4] = target: Gal(b1-4)GlcNAc(b1-3)Gal(b1-4)GlcNAc(b1-3)Gal(b1-4)GlcNAc(b1-3)Gal(b1-4)GlcNAc(b1-3)Gal(b1-4)GlcNAc(b1-2)[Gal(b1-4)GlcNAc(b1-3)Gal(b1-4)GlcNAc(b1-3)Gal(b1-4)GlcNAc(b1-3)Gal(b1-4)GlcNAc(b1-3)Gal(b1-4)GlcNAc(b1-6)]Man(a1-6)[Gal(b1-4)GlcNAc(b1-3)Gal(b1-4)GlcNAc(b1-3)Gal(b1-4)GlcNAc(b1-3)Gal(b1-4)GlcNAc(b1-3)Gal(b1-4)GlcNAc(b1-2)Man(a1-3)]Man(b1-4)GlcNAc(b1-4)[Fuc(a1-6)]GlcNAc
Procedure, shortened: as §1

[5] = target: Gal(b1-4)GlcNAc(b1-3)Gal(b1-4)GlcNAc(b1-6)[Gal(b1-3)]GalNAc
Procedure, shortened: as §1

[6] = target: GalNAc(b1-4)Gal(b1-4)Glc
Procedure, shortened: as §1

[7] = target: GalNAc(b1-4)GlcNAc
Procedure, shortened: as §1

[8] = target: GalNAc(b1-4)GlcNAc(b1-2)Man(a1-3)[GalNAc(b1-4)GlcNAc(b1-2)Man(a1-6)]Man(b1-4)GlcNAc(b1-4)GlcNAc
Procedure, shortened: as §1

[9] = target: GalNAc3S(b1-4)[Fuc(a1-3)]GlcNAc
Procedure, shortened: as §1

[10] = target: GalNAc6S(b1-4)GlcNAc
Procedure, shortened: as §1

[11] = target: GlcA3S(b1-3)Gal(b1-4)GlcNAc(b1-2)Man
Procedure, shortened: as §1

[12] = target: GlcNAc(a1-4)Gal(b1-4)GlcNAc(b1-3)Gal(b1-4)Glc
Procedure, shortened: as §1

[13] = target: GlcNAc(b1-2)[GlcNAc(b1-4)]Man(a1-3)[GlcNAc(b1-2)Man(a1-6)]Man(b1-4)GlcNAc(b1-4)GlcNAc
Procedure, shortened: as §1

[14] = target: GlcNAc(b1-3)Gal(b1-4)GlcNAc(b1-2)Man(a1-3)[GlcNAc(b1-3)Gal(b1-4)GlcNAc(b1-2)Man(a1-6)]Man(b1-4)GlcNAc(b1-4)[Fuc(a1-6)]GlcNAc
Procedure, shortened: as §1

[15] = target: GlcNAc(b1-3)GalNAc
Procedure, shortened: as §1

[16] = target: GlcNAc(b1-3)Man
Procedure, shortened: as §1

[17] = target: GlcNAc(b1-4)Gal(b1-4)GlcNAc
Procedure, shortened: as §1

[18] = target: Man(a1-6)Man
Procedure, shortened: as §1

[19] = target: Neu5Ac(a2-3)Gal(b1-3)GalNAc
Procedure, shortened: as §1

[20] = target: Neu5Ac(a2-3)Gal(b1-3)GlcNAc(b1-2)Man(a1-3)[Neu5Ac(a2-3)Gal(b1-3)GlcNAc(b1-2)Man(a1-6)]Man(b1-4)GlcNAc(b1-4)GlcNAc
Procedure, shortened: as §1

[21] = target: Neu5Ac(a2-3)Gal(b1-3)GlcNAc(b1-3)GalNAc
Procedure, shortened: as §1

[22] = target: Neu5Ac(a2-3)Gal(b1-3)[Fuc(a1-4)]GlcNAc(b1-3)Gal(b1-3)[Fuc(a1-4)]GlcNAc
Procedure, shortened: as §1

[23] = target: Neu5Ac(a2-3)Gal(b1-3)[Neu5Ac(a2-6)]GlcNAc(b1-3)[Fuc(a1-3)[Gal(b1-4)]GlcNAc(b1-6)]Gal(b1-4)Glc
Procedure, shortened: as §1

[24] = target: Neu5Ac(a2-3)Gal(b1-4)Glc
Procedure, shortened: as §1

[25] = target: Neu5Ac(a2-3)Gal(b1-4)GlcNAc(b1-3)Gal(b1-4)GlcNAc(b1-3)Gal(b1-4)GlcNAc
Procedure, shortened: as §1

[26] = target: Neu5Ac(a2-6)Gal(b1-3)GlcNAc(b1-3)[Gal(b1-4)GlcNAc(b1-6)]Gal(b1-4)Glc
Procedure, shortened: as §1

[27] = target: Neu5Ac(a2-8)Neu5Ac(a2-3)Gal(b1-4)GlcNAc
Procedure, shortened: as §1

[28] = target: Neu5Ac(a2-8)Neu5Ac(a2-8)Neu5Ac
Procedure, shortened: as §1

[29] = target: Neu5Gc(a2-3)Gal(b1-4)GlcNAc
Procedure, shortened: as §1

[30] = target: Neu5Gc(a2-6)Gal(b1-4)GlcNAc
Procedure, shortened: as §1

B1: SabA (Helicobacter pylori) (protein)
chain: MGSSHHHHHHSSGLVPRGSHMENLYFQGEDNGFFVSAGYQIGEAVQMVKNTGELKNLNEKYEQLSQYLNQVASLKQSIQNANNIELVNSSLNYLKSFTNNNYNSTTQSPIFNAVQAVITSVLGFWSLYAGNYFTFFVGKKVGDSGQPASVQGNPPFKTIIENCSGIENCAMDQTTYDKMKKLAEDLQAAQTNSATKGNNLCALSGCAATDSTSNPPNSTVSNALNLAQQLMDLIANTKTAMMWKNIVISGVSNTSGAITSTNYPTQYAVFNNIKAMIPILQQAVTLSQSNHTLSASLQAQATGSQTNPKFAKDIYTFAQNQKQVISYAQDIFNLFNSIPAEQYKYLEKAYLKIPNAGSTPTNPYRQVVNLNQEVQTIKNNVSYYGNRVDAALSVARDVYNLKSNQAEIVTAYNDAKTLSEEISKLPHNQVNTKDIVTLPYDKNAPAAGQSNYQINPEQQSNLNQALAAMSNNPFKKVGMISSQNNNGA
- glycan array binding signal (z-score) [1]: 2.39
- glycan array binding signal (z-score) [2]: -0.537
- glycan array binding signal (z-score) [3]: 0.132
- glycan array binding signal (z-score) [4]: -0.103
- glycan array binding signal (z-score) [5]: -0.494
- glycan array binding signal (z-score) [6]: 1.6
- glycan array binding signal (z-score) [7]: 0.676
- glycan array binding signal (z-score) [8]: 2.98
- glycan array binding signal (z-score) [9]: -0.298
- glycan array binding signal (z-score) [10]: 0.834
- glycan array binding signal (z-score) [11]: -0.867
- glycan array binding signal (z-score) [12]: -0.716
- glycan array binding signal (z-score) [13]: -0.287
- glycan array binding signal (z-score) [14]: 0.826
- glycan array binding signal (z-score) [15]: 0.191
- glycan array binding signal (z-score) [16]: 1.69
- glycan array binding signal (z-score) [17]: -0.173
- glycan array binding signal (z-score) [18]: -0.738
- glycan array binding signal (z-score) [19]: 0.965
- glycan array binding signal (z-score) [20]: 1.79
- glycan array binding signal (z-score) [21]: -0.131
- glycan array binding signal (z-score) [22]: 0.27
- glycan array binding signal (z-score) [23]: -0.626
- glycan array binding signal (z-score) [24]: 2.88
- glycan array binding signal (z-score) [25]: 0.051
- glycan array binding signal (z-score) [26]: -0.762
- glycan array binding signal (z-score) [27]: -0.714
- glycan array binding signal (z-score) [28]: -0.39
- glycan array binding signal (z-score) [29]: -0.614
- glycan array binding signal (z-score) [30]: 0.779
